Source: PubChem BioAssay
Tau fibril FP = blocks human tau fibril formation measured by polarization; AID 1468; Potency, µM (top dose mostly 57.7 µM), without a hit: top-dose activity, negative = inhibition, hits mostly inhibitors; hit rate 0.39% among 280,000; K18 P301L tau heparin fibrillization, Alexa594 FP, 6 h; also: nearly all actives have a fitted effect of over 55% in size
Target sequence (P10636 561-689 P618L limits assumed): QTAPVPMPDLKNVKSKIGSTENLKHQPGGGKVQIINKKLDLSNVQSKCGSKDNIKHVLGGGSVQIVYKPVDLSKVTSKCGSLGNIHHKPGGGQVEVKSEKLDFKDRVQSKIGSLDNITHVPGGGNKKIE
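Human K18 P301L fragment (15 uM unlabeled plus 0.24 uM Alexa 594-labeled) in 100 mM sodium acetate pH 7 with compound, aggregation induced by 20 uM heparin for 6 hr at 37 C. ThT (30 uM) added for 1 hr, then Alexa 594 FP read.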
TRb-SRC2 inh = TRbeta-SRC2 interaction inhibition; P10828; TRbeta-SRC2 peptide binding, fluorescence polarization; receptor liganded with 1 µM T3; Potency, µM (doses to about 106 µM), without a hit: at the highest dose activity change, negative = inhibition, hits mostly inhibitors; hit rate 0.065% among 280,000;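 also: plate controls were bound peptide for no effect and peptide without receptor for full effect; nearly all actives have a fitted effect of over 50% in size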
Target sequence (P10828 whole entry, looked up): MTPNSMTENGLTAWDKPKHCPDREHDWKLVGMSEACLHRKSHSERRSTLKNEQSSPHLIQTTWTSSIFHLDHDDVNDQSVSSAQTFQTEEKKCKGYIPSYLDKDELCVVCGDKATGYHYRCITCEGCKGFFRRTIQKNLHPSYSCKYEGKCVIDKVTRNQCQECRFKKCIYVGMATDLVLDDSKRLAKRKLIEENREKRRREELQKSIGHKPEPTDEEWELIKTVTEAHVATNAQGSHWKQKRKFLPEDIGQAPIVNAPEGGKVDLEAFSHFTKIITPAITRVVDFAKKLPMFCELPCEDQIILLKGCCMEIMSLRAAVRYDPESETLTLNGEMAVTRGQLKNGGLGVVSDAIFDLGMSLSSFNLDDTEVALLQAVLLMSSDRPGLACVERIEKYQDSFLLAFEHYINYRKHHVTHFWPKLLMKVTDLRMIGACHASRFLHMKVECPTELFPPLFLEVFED
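Read-out is fluorescence polarization (555 nm excitation, 632 nm emission) of a Texas Red SRC2 coactivator peptide; loss of signal reflects blocked binding to human TRb ligand-binding domain in the presence of 1 uM T3.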
Tau ThT inhib = blocks human tau fibril formation measured by thioflavin T; P10636; recombinant tau K18 P301L, heparin-induced fibrillization, ThT fluorescence; Potency, µM (highest dose often 57.4 µM), for the others: top-dose activity, negative = inhibition, hits mostly inhibitors; hit rate 2.1% among 270,000; AID 1460; also: nearly all actives have a fitted effect of over 55% in size
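Recombinant human tau K18 fragment […] carrying P301L, 15 uM unlabeled plus 0.24 uM Alexa 594-labeled, was fibrillized with 20 uM heparin in 100 mM sodium acetate pH 7 for 6 hr at 37 C; 30 uM ThT fluorescence read after 1 hr.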
Tau fluor counter = counter-screen for tau fibril formation inhibitors; tau K18 P301L Alexa594 fluorescence, heparin fibrillization; AID 1463; hit rate 0.93% among 280,000; Potency, µM (top dose mostly 57.7 µM), without a hit: at the top dose activity change, negative = decrease; also: nearly all actives have a fitted effect of over 55% in size
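Human tau K18 P301L (15 uM unlabeled, 0.24 uM Alexa 594-labeled) in 100 mM sodium acetate pH 7 with 20 uM heparin, 6 hr at 37 C. ThT 30 uM added, 1 hr ambient; Alexa 594 FP and total fluorescence read at 555/632 nm.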
TexasRed fluor = Texas Red fluorescence interference in TRb-SRC2 counter-screen | hit rate 0.29% among 280,000 | TRb/SRC2 Texas Red total fluorescence interference | AID 1479 | Potency, µM (highest dose often 106 µM), inactives show at the top dose fluorescence change, negative = quenching; active = well fitted curve in either direction with a large enough effect; inconclusive = small, poorly fitted or top-dose-only effect
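Human TRb ligand-binding domain at 0.6 uM with 20 nM Texas Red SRC2 peptide in Tris buffer containing 1 uM T3 and 5% DMSO, incubated with compound 5 h at ambient temperature. Total fluorescence (555/632 nm) calculated as parallel + 2 × perpendicular.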
Active calls of the source: *; ? = inconclusive; nt = no result given; ! = a repeat was not active; [ ] = dose if it differs, or a comment. This is a sample that favours compounds with a hit; in the whole collection about 3% have one here. Unless noted, calls follow the shape of the dose curve; as a rule, active = well fitted curve in the direction sought with a large enough effect; inconclusive = small, poorly fitted or top-dose-only effect, or another doubt; inactive = no such curve, though single readings can be large; an effect the other way counts as inactive or inconclusive. Unless noted, % is scaled to controls: 0 for no effect and ±100 for the full control effect; potency is read from the fitted curve at half-maximal effect.

SMILES	Tau fibril FP	TRb-SRC2 inh	Tau ThT inhib	Tau fluor counter	TexasRed fluor
O=[N+]([O-])c1c(Cl)c(Cl)c(Cl)c(Cl)c1Cl	nt	2.4%[201 µM]	nt	nt	-2.9%[201 µM]
CC(C)N1C(=O)/C(=C/C=C/c2ccco2)C(=O)N(Cc2ccco2)C1=O	?	19.5%	28.2µM*	-29.6%	-7.3%
C=CCSc1nc2c(c(-c3ccsc3)c1C#N)CN(C)CC2	?	-11.1%	14.1µM*	20µM*[quencher]	2.1%
N#CC(C#N)=Cc1ccc(O)cc1	nt	0.7%	nt	nt	?
N#CC(C#N)=Cc1cc(O)c(O)c(O)c1	22.4µM*!	-4.3%	12.6µM*!	?	-4.1%
N#CC(CCc1ccc(Cl)cc1)(Cn1cncn1)c1ccccc1 (configuration not stated)	nt	0.1%[201 µM]	nt	nt	1.1%[201 µM]
O=C1NC(=S)N(Cc2ccco2)C(=O)/C1=C\c1cccs1	?	?	12.6µM*	?	?
CS(=O)(=O)c1ncc(Cl)c(C(=O)Nc2c(C(=O)Nc3ccccc3)oc3ccccc23)n1	-7.2%	-5.0%	8.91µM*	-27.9%	6.0%
CCOP(=O)(OCC)Oc1ccc2c(C)c(Cl)c(=O)oc2c1	nt	-3.4%[201 µM]	nt	nt	-4.4%[201 µM]
O=C1C=Cc2ccccc2C1=O	4.47µM*	?	2.51µM*	?	?
COc1ccc(CN2C(=O)NC(=O)/C(=C\c3ccco3)C2=O)cc1	?	18.8%	?	-16.2%	10.6%
O=c1[nH]c(=S)[nH]c(O)c1N=Nc1ccc(S(=O)(=O)N2CCc3ccccc32)cc1	9.0%	-6.7%	5.01µM*	?	-1.0%
Nc1cc2nc3ccccc3nc2cc1N	?	2.9%	10µM*	?	-6.4%
CN1C(=O)/C(=C/c2cccn2-c2ccc3ccccc3c2)C(=O)NC1=S	31.6µM*	-3.7%	15.8µM*	17.8µM*[quencher]	-10.7%
CCOP(=S)(OCC)SCn1nnc2ccccc2c1=O	nt	-2.1%[201 µM]	nt	nt	-1.5%[201 µM]
CCOC(=O)c1ncc2[nH]c3ccc(OCc4ccccc4)cc3c2c1COC	-15.8%	-1.4%	?	3.98µM*[quencher]	-2.0%
COc1cc(OC)nc(Sc2cccc(Cl)c2C(=O)O)n1	nt	4.9%[201 µM]	nt	nt	-1.0%[201 µM]
Cc1cc(C(C#N)c2ccc(Cl)cc2)c(Cl)cc1NC(=O)c1cc(I)cc(I)c1O (configuration not stated)	nt	?	nt	nt	44.7µM*[quencher]
CCN1C(=O)c2ccccc2Sc2ccc(NC(=O)Nc3ccc(Br)c(C)c3)cc21	15.8µM*	0.4%	13.9%	?	-14.7%
COc1c(C)cc(Br)cc1C(=O)Nc1ccc(-c2nc3ncccc3o2)cc1	-4.2%	6.1%	?	-15.9%	4.7%
O=C(O)c1cccc(Cl)c1	nt	1.4%	nt	nt	-0.2%
CCOP(=O)(OCC)SCSP(=S)(OCC)OCC	nt	-0.4%[201 µM]	nt	nt	-2.0%[201 µM]
CNC(=O)O/N=C/C(C)(C)S(C)(=O)=O	nt	1.2%[201 µM]	nt	nt	2.5%[201 µM]
CCOC(=O)C1CCCN(c2ccc([N+](=O)[O-])c3nonc23)C1 (configuration not stated)	?	?	?	-6.8%	50.1µM*[fluorescent]
CC(COc1ccc(Oc2ccccc2)cc1)Oc1ccccn1 (configuration not stated)	nt	-2.2%[201 µM]	nt	nt	0.1%[201 µM]
SMILES	Tau fibril FP	TRb-SRC2 inh	Tau ThT inhib	Tau fluor counter	TexasRed fluor
CC(C)C12CN3CC(C(C)C)(CN(C1)C3c1ccccn1)C2=O (configuration not stated)	-1.7%	-6.7%	-0.5%	0.2%	0.6%
CC(=NC#N)N(C)Cc1ccc(Cl)nc1	nt	-9.1%[201 µM]	nt	nt	-1.5%[201 µM]
CC(C)=CCCC1(C)C=Cc2c(O)c3c(c(CC=C(C)C)c2O1)OC12C(=CC4CC1C(C)(C)OC2(C/C=C(/C)C(=O)O)C4O)C3=O (configuration not stated)	?	-0.8%	17.8µM*	-25.2%	-1.8%
Brc1c(Br)c(Br)c(Br)c(Br)c1Br	nt	-3.8%[201 µM]	nt	nt	-2.6%[201 µM]
Clc1ccc([C@]2(Cn3cncn3)C[C@@H](Br)CO2)c(Cl)c1	nt	-0.6%[201 µM]	nt	nt	-0.9%[201 µM]
C[Si](Cn1cncn1)(c1ccc(F)cc1)c1ccc(F)cc1	nt	-1.4%[201 µM]	nt	nt	-0.6%[201 µM]
Oc1c(Br)cc(Br)cc1Oc1ccc(Br)cc1Br	?	-3.5%	31.6µM*	?	-8.6%
CCN(CC)c1ccc(/C=C/[N+](=O)[O-])cc1	-8.6%	-10.4%	15.8µM*	?	-2.4%
O=C(O)C(F)(F)C(F)(F)C(F)(F)C(F)(F)C(F)(F)F	nt	-1.5%[201 µM]	nt	nt	1.1%[201 µM]
CC1(C)C(C(=O)OC(C#N)c2cccc(Oc3ccccc3)c2)C1(C)C (configuration not stated)	nt	-0.4%[201 µM]	nt	nt	-1.3%[201 µM]
N#C/C(=C\c1ccc(O)c(O)c1)C(N)=S	?	6.6%	2.24µM*	?	-14.8%
CON=C(C(=O)OC)c1ccccc1CO/N=C(\C)c1cccc(C(F)(F)F)c1	nt	2.4%[201 µM]	nt	nt	3.7%[201 µM]
COc1ccc(-n2cnc3cc(C(=O)N4CCC5(CC4)OCCO5)ccc32)cc1	-1.5%	2.0%	-5.3%	-7.4%	-0.5%
CC(C)N1CCN(c2ccc(O)cc2)CC1	?	-10.8%	25.1µM*	-21.3%	1.0%
O=C1NC(=O)C(=Cc2ccc(N3CCN(C(=O)c4ccccc4)CC3)c([N+](=O)[O-])c2)C(=O)N1	-13.0%	-7.4%	11.2µM*	-15.2%	-2.8%
O=C1CC(N2CC=C(c3ccc(F)cc3)CC2)C(=O)N1c1ccc(F)cc1 (configuration not stated)	?	-0.5%	31.6µM*	?	0.9%
CCOC(=O)C1CCN(/C=C2/C(=O)NC(=S)N(c3ccccc3F)C2=O)CC1	6.1%	-5.8%	-7.4%	1.8%	0.3%
CC(=O)Nc1c2sscc-2n(C)c1=O	?	6.7%	15.8µM*	-18.0%	-15.0%
CC(C)C(C(=O)OC(C#N)c1cccc(Oc2ccccc2)c1)c1ccc(Cl)cc1 (configuration not stated)	nt	9.4%[201 µM]	nt	nt	-0.1%[201 µM]
CCN(CC)c1ccc(/C=C2\C(=O)NC(=S)N(C)C2=O)o1	6.2%	-5.4%	14.1µM*	-9.9%	-0.9%
CCCCOP(=O)(O)OCCCC	nt	6.5%[201 µM]	nt	nt	2.5%[201 µM]
COc1cccc(N2C(=O)NC(=O)/C(=C/c3ccc([N+](=O)[O-])s3)C2=O)c1	-94.9%	16.6%	nt	-50.8%	1.3%
Cn1cc(-c2ccccc2)c(=O)c(-c2cccc(C(F)(F)F)c2)c1	nt	5.9%[201 µM]	nt	nt	2.3%[201 µM]
